Screens as filed in PubChem.
Sampled rows, rich in hits. Any-hit rate of the full collection: about 2.9%.
MEKK3 PB1 HTS – raises or lowers MEK5 binding to the human MEKK3 PB1 domain | bead-based flow cytometry, Alexa488-MEK5 binding to MEKK3; actives lie on both sides; 0 = blocked by unlabeled MEK5, 100 = vehicle | AID 1529 | Q99759 | 1.4% of 290,000 active | binding response (% of control), % at 10 µM;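 active means binding response more than 3 SD above or below the average of its plate-row segment, actives on both sides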;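 further: Alexa488 bead fluorescence after subtracting the streptavidin-only scavenger bead signal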
FID counter – counter-screen for HCV NS3 helicase inhibitors: DNA intercalator displacement | DNA fluorescent intercalator displacement, fluorescence | inhibition, % at 7.9 µM | 0.17% of 290,000 active; in the data active means inhibition above about 37%;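 further: 0% = vehicle and 100% = reference compound; higher means more ethidium bromide displaced from hairpin DNA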
MEKK2mut PB1 HTS – signal of MEK5 binding to mutant human MEKK2 PB1 domain; percent response, % at 10 µM; bead flow cytometry, Alexa488-MEK5 binding to MEKK2 mutant; 0.35% of 290,000 active; AID 1530; in the data active means percent response above about 24%, passing the limit was not always enough
dFosB act – activators of mouse delta FosB homodimer; activation, % at 25 µM; 0.99% of 340,000 active; purified delta FosB, TAMRA-CDK5 oligo fluorescence polarization; percent of positive-control signal above neutral wells; P13346;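 active means mean activation above about 17%, with every replicate also reaching it, limit read from the data, passing the limit was not always enough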
Target sequence (P13346 whole entry, looked up): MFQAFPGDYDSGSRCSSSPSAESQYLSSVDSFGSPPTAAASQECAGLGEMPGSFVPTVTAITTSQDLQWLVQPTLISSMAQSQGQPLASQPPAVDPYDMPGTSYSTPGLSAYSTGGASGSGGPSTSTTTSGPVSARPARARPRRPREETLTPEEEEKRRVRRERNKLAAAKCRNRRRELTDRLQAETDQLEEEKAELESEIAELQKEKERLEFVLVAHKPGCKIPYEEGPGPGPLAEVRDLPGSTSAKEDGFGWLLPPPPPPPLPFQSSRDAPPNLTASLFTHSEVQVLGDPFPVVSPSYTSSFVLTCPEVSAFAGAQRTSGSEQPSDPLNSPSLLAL
MEKK2wt PB1 HTS – raises or lowers MEK5 binding to wildtype human MEKK2 PB1 domain; bead flow cytometry, Alexa488-MEK5 binding to MEKK2 WT; actives lie on both sides; binding response (% of control), % at 10 µM; 1.1% of 290,000 active; in the data active means binding response below about 67% or above about 130%
MEKK2wt confirm – raises or lowers MEK5 binding to wildtype human MEKK2, retest; AID 1892; bead flow cytometry, Alexa488-MEK5 binding to MEKK2 WT; actives lie on both sides; shares compounds with MEKK3 PB1 HTS; 2.4% of 5,900 active; binding response (% of control), % at 10 µM; in the data active means binding response below about 16% or above about 210%; inactive means in between
MEKK2mut-MEK5 – signal of MEK5 binding to mutant human MEKK2, retest | shares compounds with MEKK3 PB1 HTS | bead flow cytometry, Alexa488-MEK5 binding to MEKK2 mutant | percent response, % at 10 µM | 2% of 5,900 active; in the data active means percent response mostly above about 71%, no sharp cut-off; inactive means mostly below about 38%;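 further: higher means compound restores mutant binding toward wildtype level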
MEKK3-MEK5 inh – MEKK3-MEK5 PB1 inhibition, single concentration confirmation | shares compounds with MEKK3 PB1 HTS | bead flow cytometry, Alexa488-MEK5 binding to MEKK3; hits give low values | binding response (% of control), % at 10 µM | 1.8% of 5,900 active | AID 1894;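 active means binding response below 72% of control, or above a set upper limit, though filed actives all read lower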;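 further: 100% = DMSO only wells and 0% = binding blocked by excess unlabeled MEK5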
* hit, by the source's call; ? = inconclusive; nt = not tested or not shown; [ ] = dose if it differs, or a comment.

SMILES	MEKK3 PB1 HTS	FID counter	MEKK2mut PB1 HTS	dFosB act	MEKK2wt PB1 HTS	MEKK2wt confirm	MEKK2mut-MEK5	MEKK3-MEK5 inh
Cc1ccc(C)c(CN2CCC(CNC(=O)Nc3ccc(Cl)cc3)CC2)c1	105	24	16	-4	139	nt	nt	nt
N#CCC(=O)Nc1ccc(C(=O)Nc2cccnc2)cc1	103	-4	1	-3	102	nt	nt	nt
Cc1cc(C)c2c(n1)sc1c(O)cc(=O)[nH]c12	122*	-5	8	-5	114	112	12	107
O=C1/C(=C\c2ccc(-c3ccccc3Cl)o2)SC(=S)N1CC1CCCO1 (stereo unspecified)	60*[inhibitor]	-5	-28	-3	35*[inhibitor]	40	-24	82
COc1ccc(-c2noc(=O)[nH]2)cc1	103	4	-1	3	100	nt	nt	nt
COc1ccc(C(=O)CN2C(=O)NC3(CCCCCC3)C2=O)c(OC)c1	nt	nt	nt	-9	nt	nt	nt	nt
COc1cc2c(cc1OC)C(COc1ccc3c(C)cc(=O)oc3c1)N(C(=O)c1ccco1)CC2 (stereo unspecified)	103	-13	1	?	107	nt	nt	nt
COCCN(C(=O)c1cc(S(=O)(=O)N2CCCCC2)ccc1Cl)c1c(N)n(CC(C)C)c(=O)[nH]c1=O	nt	nt	nt	-9	nt	nt	nt	nt
CCN(c1ccc(NC(=O)CSc2ccc3c(c2)OCCO3)cc1)C(C)C	nt	nt	nt	-16	nt	nt	nt	nt
Cc1cc(C(=O)Nc2ccc(F)cc2)c2ccccc2n1	104	-3	15	6	105	nt	nt	nt
Cc1sc2ncnc(N3CCN(S(=O)(=O)c4ccccc4)CC3)c2c1C	nt	nt	nt	-8	nt	nt	nt	nt
C#CCOCCOCCOCCNc1nc(N2CCN(C(=O)[C@H]([C@@H](C)CC)n3cc([C@@H](N)Cc4ccc(O)cc4)nn3)CC2)nc(N2CCN(C(=O)[C@H](CCCCN)n3cc([C@@H](N)CO)nn3)CC2)n1	110	58*	46	nt	171*	189	132*	113
COC(=O)c1ccc(/C=C(\C#N)c2ccccn2)cc1	2.0*[inhibitor]	-4	-47	-8	1.0*[inhibitor]	89	-34	87
CSCCCNC(=S)N1CCN(c2ccc(C(C)=O)cc2)CC1	5.0*[inhibitor]	-19	-45	-15	6.0*[inhibitor]	100	-5	99
C#CCOCCOCCOCCNc1nc(N2CCOCC2)nc(N2CCN(C(=O)[C@H](CCCCN)n3cc([C@@H](N)CC(C)C)nn3)CC2)n1	107	34	12	-5	118	nt	nt	nt
O=C(O)C(Cc1ccccc1)N1C(=O)c2cccc3cccc(c23)C1=O (stereo unspecified)	94	-31	-7	6	93	nt	nt	nt
CC(C)c1ccc(CN2CCSCC2)cc1	100	2	2	5	104	nt	nt	nt
CCSc1nnc(NC(=O)/C=C/c2ccco2)s1	100	-7	2	-11	100	nt	nt	nt
Cc1ccc(NC(=S)NC2CCN(Cc3ccccc3)CC2)cc1	98	6	-1	-6	97	nt	nt	nt
COC(=O)C(CC(C)C)NC(=O)c1cccs1 (stereo unspecified)	129*	5	-1	1	108	95	-3	98
O=C(CSc1nc2ccccc2[nH]1)NC1CCCc2ccccc21 (stereo unspecified)	114	-11	37	-14	114	nt	nt	nt
O=c1cc(CN2CCCCC2)nc(C2CC2)[nH]1	99	0	0	1	102	nt	nt	nt
Cc1cc(C(=O)COC(=O)CC2Sc3ccccc3NC2=O)c(C)n1-c1ccccc1 (stereo unspecified)	136*	-20	0	-5	105	93	-10	96
CCCCC(=O)OCC(=O)c1cc(C)n(-c2c(C)n(C)n(-c3ccccc3)c2=O)c1C	65*[inhibitor]	-19	-3	-4	83	90	-10	89
Cc1ccc(P(=O)(CSC(=N)N)c2ccc(C)cc2)cc1	133*	-2	2	-4	108	101	-7	100
COc1ccccc1OCC(=O)N1CCN(c2ccccc2OC)CC1	103	nt	3	-7	102	nt	nt	nt
